Experimental findings from PubChem BioAssay (Tox21) are described below.

Several values for one entry are separate records, joined by “and”; a condition that tells them apart may be missing. Equal entries are not always repeated. Inconclusive results are not listed. Entries that show only a call come without a potency. Some compounds were tested as several samples or in several runs, with calls that do not always agree. Activity calls are given as the source filed them. Calls come from the whole dose curve.
Potency is the fitted concentration of half-maximal effect.

The test in a line: qHTS assay to identify small molecule agonists of the NFkB signaling pathway - cell viability counter screen (AID 1159515). Note: nearly all actives have a fitted effect of over 55% in size. The conditions noted are these: NFkB-bla ME-180 viability, CellTiter-Glo luminescence, 5 h; series mostly up to 61 µM. The source says:
National Center for Advancing Translational Sciences [NCATS]
NIH Chemical Genomics Center [NCGC]
U.S. Environmental Protection Agency [EPA]
National Institutes of Environmental Health Sciences [NIEHS]
National Toxicology Program [NTP]
U.S. Food and Drug Administration [FDA]
Transcription factors and their stimulated target gene expression play pivotal roles across many cellular processes including responses to environmental stimuli. Proper regulation of associated pathways is critical to maintain cell health and function. Constitutive activation of transcription factor pathways has been implicated in tumors as it may block cellular functions such as apoptosis and lead to invasion and metastasis. One important transcription factor that stimulates gene expression in response to cytokines, UV radiation, and other stimuli is nuclear factor-kappa B (NFkB). To measure activation of the NFkB pathway, the CellSensor NFkB-bla ME-180 cell line (Life Technologies, Carlsbad, CA) that stably expresses beta-lactamase reporter gene under the regulation of a NF-kB response element was used. This assay allows measurement of the NFkB pathway activity induced by compounds in a ME-180 cell line. This system quantitates NF-kB activity using a FRET-based assay system where beta-lactamase expression disrupts FRET, allowing for fluorescent measurement of activity. This cell line has been used to screen the Tox21 10K compound library and to identify compounds that induce the NFkB pathway activity. The cytotoxicity of the Tox21 compound library against the NFkB-bla ME-180 cell line was tested in parallel by measuring cell viability using the CellTiter-Glo assay in the same wells.
Tox21 Assay Protocol Summary:
NFkB-bla ME-180 cells were dispensed at 2,000 cells/6 uL of assay medium per well into black wall/clear-bottom 1536-well plates using a Multidrop Combi (ThermoFisher Scientific, Waltham, MA) dispenser. After the assay plates were incubated at 37 C and 5% CO2 for an overnight, 23 nL of compounds dissolved in DMSO, positive controls or DMSO only was transferred to the assay plate by a Pintool station (Kalypsys, San Diego, CA). The assay plates were incubated at 37 C and 5% CO2 for 5 hr. One uL of LiveBLAzer B/G FRET substrate (Life Technologies) was added using a Flying Reagent Dispenser (Aurora Discovery, San Diego, CA) and the plates were incubated at room temperature for 1.5 hr. Fluorescence intensity (405 nm excitation, 460 nm and 530 nm emissions) was measured using an Envision plate reader (PerkinElmer, Shelton, CT). For cytotoxicity, 3 ul/well of CellTiter-Glo reagent was added into the assay plates using an FRD. After 30 min incubation at room temperature, the luminescence intensity was measured using a ViewLux plate reader (PerkinElmer).
As for `Cc1ccc(C(C)(C)C)c(O)c1`, the Potency entry is “inactive”.
To `NCCN` belongs “inactive”; to `CCCCCC=O`, “inactive”.
In the case of `CC(=O)Oc1ccc(C(c2ccc(OC(C)=O)cc2)c2ccccn2)cc1` it was 546 nM (active) and 1.07 µM (active).
For the compound `CC(=O)[C@@]1(O)CC[C@H]2[C@@H]3C[C@H](C)C4=CC(=O)C=C[C@]4(C)[C@@]3(F)[C@@H](O)C[C@@]21C`, the Potency result is “inactive”.
On to `CC(C)(C)c1cccc(C(C)(C)C)c1O`, for which the Potency entry was “inactive”.
To `OC[C@@H](O)[C@@H](O[C@@H]1O[C@H](CO)[C@H](O)[C@H](O)[C@H]1O)[C@H](O)[C@@H](O)CO` belongs “inactive”; to `IC(I)I`, “inactive”; to `COCCOCCOCCO`, “inactive”.
To `CN(C)CCCN1c2ccccc2Sc2ccc(Cl)cc21` belongs 54.9 µM (active) and inactive.
To `C=CCCCCCCCCCC` belongs “inactive”; to `CC1(C)C(C=C(Cl)Cl)C1C(=O)OCc1cccc(Oc2ccccc2)c1` (stereo not given), “inactive”; to `Nc1cc([N+](=O)[O-])ccc1C(=O)O`, “inactive”.
As to `COc1ccc(-c2coc3cc(O)cc(O)c3c2=O)cc1`, the Potency entry is “inactive”.
In the case of `OC[C@H]1O[C@@H]2O[C@H]3[C@H](O)[C@@H](O)[C@@H](O[C@H]4[C@H](O)[C@@H](O)[C@@H](O[C@H]5[C@H](O)[C@@H](O)[C@@H](O[C@H]6[C@H](O)[C@@H](O)[C@@H](O[C@H]7[C@H](O)[C@@H](O)[C@@H](O[C@H]1[C@H](O)[C@H]2O)O[C@@H]7CO)O[C@@H]6CO)O[C@@H]5CO)O[C@@H]4CO)O[C@@H]3CO` it was “inactive”.
As to `COC(=O)c1ccc(C)cc1`, the Potency result is “inactive”.
Consider `CCCCCCCCCCC(CO)CCCCCCCC` (stereo not given), for which the Potency entry was “inactive”.
To `COc1ccc2nc(N)sc2c1` belongs “inactive”; to `ClC/C=C/CCl`, “inactive”; to `C=CCOC(=O)C(=C)C`, “inactive”.
To `CCCOCCO` belongs “inactive”; to `CC(=O)[C@H]1CC[C@H]2[C@@H]3CC=C4C[C@@H](O)CC[C@]4(C)[C@H]3CC[C@]12C`, “inactive”.
`FC(F)(F)C(Cl)Br` (stereo not given): the Potency result is “inactive”.
In the case of `C[C@]12C=CC(=O)C=C1CC[C@H]1[C@@H]3C[C@@H](O)[C@](O)(C(=O)CO)[C@@]3(C)C[C@H](O)[C@@]12F` it was “inactive”; in that of `[O-]/[N+](=N\O)c1ccccc1`, “inactive”.
With `c1ccc2c(c1)[nH]c1ccccc12`, the Potency entry is “inactive”.
With `Cc1ccc(N)c([N+](=O)[O-])c1`, the Potency entry is “inactive”.
In the case of `CN(C)C` it was “inactive”.
As for `CC(=O)O[C@]1(C(C)=O)CC[C@H]2[C@@H]3C=C(Cl)C4=CC(=O)CC[C@]4(C)[C@H]3CC[C@@]21C`, the Potency result is “inactive”.
To `O=C(O)c1ccc(O)cc1` belongs “inactive”; to `COc1cc([C@H]2Oc3cc([C@H]4Oc5cc(O)cc(O)c5C(=O)[C@@H]4O)ccc3O[C@@H]2CO)ccc1O`, “inactive”.
To `CCc1cccc2c3c([nH]c12)C(CC)(CC(=O)O)OCC3` (stereo not given) belongs “inactive”; to `NC[C@H](O)c1ccc(O)c(O)c1`, “inactive”; to `CC(=O)O[C@]1(C(C)=O)CC[C@H]2[C@@H]3C=C(C)C4=CC(=O)CC[C@]4(C)[C@H]3CC[C@@]21C`, “inactive”.
Consider `CC(C)[N+](C)(CCOC(=O)C1c2ccccc2Oc2ccccc21)C(C)C`, for which the Potency entry is “inactive”.
In the case of `c1ccc2cc3ccccc3cc2c1` it was “inactive”; in that of `C/C=C/C(=O)N(CC)c1ccccc1C`, “inactive”; in that of `CCCCCCOCCOCCO`, “inactive”.
In the case of `CN(C)/N=N/c1nc[nH]c1C(N)=O` it was “inactive”.
As to `O=C(O)CCCC(=O)O`, the Potency result is “inactive”.
